Screens as filed in PubChem.
Rows were chosen to be rich in hits. Some 19% of all compounds tested hit in one or more screens of this group.
DT40 TDP1 no CPT = qHTS for Inhibitors of human tyrosyl-DNA phosphodiesterase 1 (TDP1): qHTS in cells in absence of CPT; AID 686978, 2013; DT40 Tdp1-/- hTDP1 cells, no CPT, ATP luminescence, 48 h; Potency, µM (top dose mostly 46.2 µM), usual class: inhibitors; 15% of 420,000 active; note: nearly all actives have a fitted effect of over 55% in size
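No-CPT arm: Tdp1-/-;hTDP1 DT40 cells (400/well) plus compounds, incubated ≥48 hr at 37 °C. Readout CellTiter-Glo luminescence.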
TDP1 cell CPT = DT40-hTDP1 cell growth loss with CPT; chicken DT40 Tdp1-/-;hTDP1 cells + 20 nM CPT, ATP luminescence, 48 h; Potency, µM (highest dose often 46.2 µM), usual class: inhibitors; 12% of 420,000 active; AID 686979; note: nearly all actives have a fitted effect of over 55% in size
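Cell growth measured by CellTiter-Glo luminescence after a minimum 48 h, 37 C compound exposure with 20 nM CPT in Tdp1-knockout DT40 cells stably expressing hTDP1, seeded 400/well; qHTS titration format.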
HT1080NT lethal = kills 2HG-producing HT-1080-NT fibrosarcoma cells; HT-1080-NT fibrosarcoma viability, CellTiter-Glo ATP luminescence, 48 h; Potency, µM (series often up to 46.1 µM), actives largely listed as cytotoxic; 1.6% of 360,000 active; AID 686970;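 note: NT is the 2HG producing partner of a matched IDH1 knockdown line; nearly all actives have a fitted effect of over 55% in size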
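Fibrosarcoma NT cells, 750 per well in 5% FBS RPMI, were exposed to compound for 48 hours. Viability: CellTiter-Glo luminescence.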
HT1080 IDH1KD tx = HT-1080 IDH1 knockdown cell toxicity (counter line); HT-1080 IDH1 knockdown viability, ATP luminescence, 48 h; Potency, µM (top dose mostly 46.1 µM), most hits filed as cytotoxic; 2% of 360,000 active
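Knockdown cells (IDH1KD HT-1080) received compounds 2 h after plating at 750 cells/well and were kept 48 h at 37 °C in 5% FBS RPMI. A CellTiter-Glo luminescence read gave % activity for curve fitting.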
IL1B secr inh = blocks inflammasome-driven IL-1 beta release; AID 743279; activity change, % at 57.5 µM; 4.7% of 360,000 active; THP-1 LPS/ATP IL-1B secretion, AlphaLISA, 16 h; stronger effect = lower value; in the data active = activity change below about -50%; inconclusive = mostly about -30% to -49%
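THP-1 cells pretreated 1 hr with compounds (up to 57.5 uM final), then stimulated with LPS (250 ng/mL final) plus ATP (1.25 mM final); secreted IL-1B measured by AlphaLISA after 16 hr, decreased signal indicating inhibition.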
Each line names hits and unclear results; the compound was inactive in the other large screens. Unless noted, calls come from the whole dose curve; as a rule, active = well fitted curve in the direction sought with a large enough effect; inconclusive = small, poorly fitted or top-dose-only effect, or another doubt; inactive = no such curve, though single readings can be large; an effect the other way counts as inactive or inconclusive.

O=C(O)CCc1ccc(-c2ccc(Br)cc2)o1	IL1B secr inh -65.4
CN1CCOCCOc2ccccc2OCCOCC1	none
CC1(C)OC2OC(C(=O)N/N=C/c3ccccc3F)C3OC(C)(C)OC3C2O1 (stereo not given)	none
O=C(NCc1ccncc1)c1ccc(N2CCCC2)c([N+](=O)[O-])c1	DT40 TDP1 no CPT 18µM, TDP1 cell CPT inconclusive
Cc1nc(N2CCN(C(=O)c3cccs3)CC2)c2c3c(sc2n1)CCCC3	DT40 TDP1 no CPT inconclusive, TDP1 cell CPT inconclusive, HT1080 IDH1KD tx inconclusive
CC1(C(=O)Nc2ccc(Cl)c(C(F)(F)F)c2)Cc2c(-c3ccccc3)ccnc2O1 (stereo not given)	DT40 TDP1 no CPT inconclusive, TDP1 cell CPT inconclusive
COc1ccc(C2=NN(C(=O)c3cccs3)C(c3ccccc3O)C2)cc1 (stereo not given)	DT40 TDP1 no CPT inconclusive, TDP1 cell CPT inconclusive, IL1B secr inh -59
OCC[C@@H]1C[C@H](O)[C@@H](O)[C@]2(OCc3ccc(CO)cc32)O1	none
COc1ccc(C2CC(c3ccccc3)=NN2C(=O)c2cccs2)cc1 (stereo not given)	DT40 TDP1 no CPT inconclusive, TDP1 cell CPT 23µM, HT1080NT lethal inconclusive, HT1080 IDH1KD tx inconclusive
O=C(Cc1cccc(NC(=O)C2CCCN(C(=O)C3CCCC3)C2)c1)Nc1ccc(C(=O)N2CCCCC2)cc1 (stereo not given)	DT40 TDP1 no CPT inconclusive, TDP1 cell CPT inconclusive
O=C(N/N=C/c1ccc(Br)s1)c1ccco1	DT40 TDP1 no CPT inconclusive, TDP1 cell CPT inconclusive
COc1ccc(N/N=C(\C#N)C(=N)SCc2ccccc2)cc1	DT40 TDP1 no CPT 7.3µM, TDP1 cell CPT 4.6µM
O=C(OCC(=O)N1CCCC1=O)C1COc2ccccc2O1 (stereo not given)	none
CCCCn1nnnc1C(c1ccccc1)N1CCN(C/C=C/c2ccccc2)CC1 (stereo not given)	DT40 TDP1 no CPT 16.4µM, TDP1 cell CPT inconclusive, HT1080NT lethal inconclusive, HT1080 IDH1KD tx inconclusive
CC(C)(C)NC(=O)CSC(=Nc1ccc(F)cc1)NC#N	DT40 TDP1 no CPT inconclusive, IL1B secr inh -97
O=S(=O)(c1ccc2c(c1)CCC2)N1CCN(c2nc(-c3ccccc3)nc3ccccc23)CC1	none (no result: HT1080NT lethal, HT1080 IDH1KD tx, IL1B secr inh)
CCn1cc(/C=N/N=C2\CCC3C4CCc5cc(O)ccc5C4CC[C@]23C)c(C)n1 (stereo not given in full)	DT40 TDP1 no CPT 21µM, TDP1 cell CPT 16µM
COc1ccc(CCN(Cc2cc3cc(C)cc(C)c3nc2Cl)C(=O)C2CC2)cc1	DT40 TDP1 no CPT 16.4µM, TDP1 cell CPT inconclusive, HT1080NT lethal inconclusive, HT1080 IDH1KD tx inconclusive, IL1B secr inh -69.2
COc1ccc(-c2nn3c(C4CCCCC4)nnc3s2)cc1OC	DT40 TDP1 no CPT inconclusive, TDP1 cell CPT 14.6µM
CC(C)CN1CCN(Cc2c[nH]c3ccccc23)CC1CCO (stereo not given)	DT40 TDP1 no CPT inconclusive, TDP1 cell CPT 8.2µM
CCN(CC)CCNC(=O)c1sc2ncccc2c1-n1cccc1	none (no result: HT1080NT lethal, HT1080 IDH1KD tx, IL1B secr inh)
Nc1c(C(=O)Nc2ccccc2Cl)nnn1Cc1cccc(Cl)c1	none (no result: HT1080NT lethal, HT1080 IDH1KD tx, IL1B secr inh)
Cc1cccc(NC(=S)N2CCC(NC(=O)c3cccc(F)c3)CC2)c1	none
Cc1ccc2nc(NC(=O)C3CCN(S(=O)(=O)c4cnc[nH]4)CC3)sc2c1	DT40 TDP1 no CPT 16.4µM, TDP1 cell CPT inconclusive
Cc1ccc(NC(=O)c2ccc(OC(F)(F)F)cc2)cc1S(=O)(=O)N(C)C	DT40 TDP1 no CPT 26µM, TDP1 cell CPT inconclusive
COC(=O)c1ccc2nc(-c3ccc(Cl)cc3)c(Cc3ccsc3)n2c1	DT40 TDP1 no CPT 12µM, TDP1 cell CPT inconclusive
COC(=O)c1ccc(S(=O)(=O)NC(C)(C)C)n1C	none
COc1ccc(-c2nc(CSCC(=O)N3CCN(C)CC3)c(C)o2)cc1OC	none
CN1CCN(S(=O)(=O)c2cccc(C(=O)NCc3ccccc3Cl)c2)CC1	none
O=C(O)c1ccccc1C(=O)N1CCN(c2cccc(Cl)c2)CC1	none
CC1CCCN(CCCNC(=O)c2ccc3c(c2)N(Cc2ccccc2F)C(=O)c2ccccc2S3(=O)=O)C1 (stereo not given)	DT40 TDP1 no CPT 15µM, TDP1 cell CPT 23µM, HT1080NT lethal 26µM, HT1080 IDH1KD tx inconclusive, IL1B secr inh -65
CC1(C)C=Cc2c(ccc3c2OC[C@H](c2ccc(O)cc2O)C3)O1	DT40 TDP1 no CPT inconclusive, TDP1 cell CPT 13µM
Cc1ccc(-n2ncc3c2CCCC3NC(=O)c2ccccc2N2CCOCC2)cc1C (stereo not given)	DT40 TDP1 no CPT inconclusive, TDP1 cell CPT 16.4µM
CCCC(C)NC(=O)C1CCN(S(=O)(=O)c2ccccc2)CC1 (stereo not given)	none
O=C(NC1CCCc2c1cnn2-c1ccc(F)cc1F)c1ccccc1N1CCOCC1 (stereo not given)	DT40 TDP1 no CPT 23.1µM, TDP1 cell CPT inconclusive
Cc1ccc(NC(=O)[C@@H]2O[C@H](CO)[C@H](O)[C@H](O)[C@H]2O)cc1C(F)(F)F	HT1080NT lethal inconclusive
COc1ccc2nc3n(c(=O)c2c1)-c1cc2ccccc2cc1C(=O)NC3Cc1ccc(O)cc1 (stereo not given)	DT40 TDP1 no CPT 18µM, TDP1 cell CPT inconclusive, HT1080NT lethal 6.5µM, HT1080 IDH1KD tx 3.3µM
CN(C)S(=O)(=O)c1ccc(NC(=O)Cn2nc(-c3ccc4c(c3)OCCO4)ccc2=O)cc1	DT40 TDP1 no CPT 21µM, TDP1 cell CPT inconclusive
Cc1ccc(S(=O)(=O)N2CCN(C(=O)CNC(=O)c3ccc(Br)o3)CC2)cc1	none
O=C1c2ccccc2NC(c2cn[nH]c2-c2ccccc2)N1O (stereo not given)	DT40 TDP1 no CPT inconclusive
COc1ccc(NC(=O)Cn2cnc3c(oc4ccccc43)c2=O)cc1OC	none (no result: HT1080NT lethal, HT1080 IDH1KD tx, IL1B secr inh)
COc1ccc(S(=O)(=O)N2CCCCC2)cc1NS(=O)(=O)c1ccccc1	none
COc1ccccc1CNC(=O)Cn1c(=O)c2cccn2c2cccnc21	none
CCCCN(CC)S(=O)(=O)c1ccc(C(=O)Nc2nnc(-c3cccs3)o2)cc1	DT40 TDP1 no CPT 10.3µM, TDP1 cell CPT 14.6µM, HT1080NT lethal inconclusive, HT1080 IDH1KD tx 8.2µM
CCOC1=C2CN(S(=O)(=O)c3ccc(C)cc3)[C@H](c3ccccc3)C[C@@H]2N(S(=O)(=O)c2ccc(C)cc2)[C@H](c2cccc(C)c2)C1	none
COc1ccc([C@H]2CC(=O)C=C(c3cc(OC)ccc3OC)C2)cc1	DT40 TDP1 no CPT 15µM, TDP1 cell CPT 13µM, HT1080NT lethal inconclusive, HT1080 IDH1KD tx inconclusive
